Among all 5,500 compounds or so, about 2,000 (36%) were called active. Inconclusive results (about 18%) are left out. Rule as the data show it: active = normalized growth mostly below about 0.91 (no sharp cut-off); inconclusive = no clear call, values can overlap the other calls; inactive = mostly above about 0.92. This is one part of the list.
Assay: chemical genetic growth profiling, strain panel (AID 1159580);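 also: tested at 20 µM; growth read once vehicle control cultures reached saturation at 30 °C; 1 = growth at the plate median or of vehicle wells; lower values mean less growth of the strain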
Settings: growth OD

Measured: normalized growth

Nc1ncnc2nc[nH]c12
inactive: S. cerevisiae deletion strains, locus YJR066W, strain TOR1, stronger effect = lower value 0.966 | S. cerevisiae deletion strains, locus YKL009W, strain mrt4, stronger effect = lower value 0.942 | S. cerevisiae deletion strains, locus YKL068W, stronger effect = lower value 1.03 | S. cerevisiae deletion strains, locus YKL085W, strain MDH1 (second series), stronger effect = lower value 1.01 | S. cerevisiae deletion strains, locus YKL085W, strain MDH1, stronger effect = lower value 1.01 | S. cerevisiae deletion strains, locus YKL160W, strain elf1, stronger effect = lower value 0.995 | S. cerevisiae deletion strains, locus YKR026C, strain gcn3, stronger effect = lower value 0.996 | S. cerevisiae deletion strains, locus YKR091W, strain srl3, stronger effect = lower value 0.99 | S. cerevisiae deletion strains, locus YLL001W, strain dnm1, stronger effect = lower value 0.965 | S. cerevisiae deletion strains, locus YLL026W, stronger effect = lower value 0.994 | S. cerevisiae deletion strains, locus YLL041C, strain sdh2, stronger effect = lower value 0.991 | S. cerevisiae deletion strains, locus YLR027C, strain aat2, stronger effect = lower value 0.997 | S. cerevisiae deletion strains, locus YLR058C, strain SHM2, stronger effect = lower value 0.908 | S. cerevisiae deletion strains, locus YLR102C, strain apc9, stronger effect = lower value 0.997 | S. cerevisiae deletion strains, locus YLR113W, strain HOG1, stronger effect = lower value 1.04 | S. cerevisiae deletion strains, locus YLR221C, strain rsa3, stronger effect = lower value 0.964 | S. cerevisiae deletion strains, locus YLR258W, strain gsy2, stronger effect = lower value 0.985 | S. cerevisiae deletion strains, locus YLR262C, strain YPT6 (second series), stronger effect = lower value 1.01 | S. cerevisiae deletion strains, locus YLR320W, strain mms22, stronger effect = lower value 0.973 | S. cerevisiae deletion strains, locus YLR342W, strain FKS1 (second series), stronger effect = lower value 0.864 | S. cerevisiae deletion strains, locus YLR342W, strain FKS1, stronger effect = lower value 0.983 | S. cerevisiae deletion strains, locus YLR357W, strain rsc2, stronger effect = lower value 0.972 | S. cerevisiae deletion strains, locus YLR370C, strain arc18, stronger effect = lower value 0.983 | S. cerevisiae deletion strains, locus YLR371W, strain rom2, stronger effect = lower value 0.985 | S. cerevisiae deletion strains, locus YLR384C, strain iki3, stronger effect = lower value 0.987 | S. cerevisiae deletion strains, locus YML016C, strain PPZ1, stronger effect = lower value 1.04 | S. cerevisiae deletion strains, locus YML032C, strain rad52, stronger effect = lower value 0.972 | S. cerevisiae deletion strains, locus YML120C, strain ndi1, stronger effect = lower value 0.97 | S. cerevisiae deletion strains, locus YML124C, strain tub3, stronger effect = lower value 1 | S. cerevisiae deletion strains, locus YMR058W, strain fet3, stronger effect = lower value 0.994 | S. cerevisiae deletion strains, locus YMR078C, strain ctf18, stronger effect = lower value 0.988 | S. cerevisiae deletion strains, locus YMR125W, strain sto1, stronger effect = lower value 0.978 | S. cerevisiae deletion strains, locus YMR129W, stronger effect = lower value 0.979 | S. cerevisiae deletion strains, locus YMR205C, strain PFK2, stronger effect = lower value 0.968 | S. cerevisiae deletion strains, locus YMR231W, strain pep5, stronger effect = lower value 0.991 | S. cerevisiae deletion strains, locus YMR263W, strain SAP30, stronger effect = lower value 0.932 | S. cerevisiae deletion strains, locus YMR307W, strain GAS1, stronger effect = lower value 1.18 | S. cerevisiae deletion strains, locus YNL067W, strain RPL9B, stronger effect = lower value 0.945 | S. cerevisiae deletion strains, locus YNL071W, strain lat1, stronger effect = lower value 0.988 | S. cerevisiae deletion strains, locus YNL128W, strain TEP1, stronger effect = lower value 0.955 | S. cerevisiae deletion strains, locus YNL183C, strain NPR1, stronger effect = lower value 0.97 | S. cerevisiae deletion strains, locus YNL209W, strain ssb2, stronger effect = lower value 0.984 | S. cerevisiae deletion strains, locus YNL248C, strain rpa49, stronger effect = lower value 0.982 | S. cerevisiae deletion strains, locus YNL250W, strain rad50, stronger effect = lower value 1.01 | S. cerevisiae deletion strains, locus YNL271C, strain bni1, stronger effect = lower value 0.956 | S. cerevisiae deletion strains, locus YNL298W, strain CLA4, stronger effect = lower value 0.956 | S. cerevisiae deletion strains, locus YNL322C, strain KRE1 (second series), stronger effect = lower value 0.982 | S. cerevisiae deletion strains, locus YNL322C, strain KRE1, stronger effect = lower value 0.97 | S. cerevisiae deletion strains, locus YNR049C, strain mso1, stronger effect = lower value 0.982 | S. cerevisiae deletion strains, locus YNR052C, strain pop2, stronger effect = lower value 0.954 | S. cerevisiae deletion strains, locus YOL006C, strain TOP1, stronger effect = lower value 0.783 | S. cerevisiae deletion strains, locus YOL012C, strain htz1 0.719 | S. cerevisiae deletion strains, locus YOR001W, strain rrp6, stronger effect = lower value 1 | S. cerevisiae deletion strains, locus YOR061W, strain CKA2, stronger effect = lower value 0.995 | S. cerevisiae deletion strains, locus YOR069W, strain VPS5, stronger effect = lower value 0.971 | S. cerevisiae deletion strains, locus YOR070C, strain gyp1, stronger effect = lower value 0.981 | S. cerevisiae deletion strains, locus YOR080W, strain dia2, stronger effect = lower value 0.997 | S. cerevisiae deletion strains, locus YOR083W, strain WHI5, stronger effect = lower value 0.981 | S. cerevisiae deletion strains, locus YOR106W, strain vam3, stronger effect = lower value 0.953 | S. cerevisiae deletion strains, locus YOR136W, strain idh2, stronger effect = lower value 0.968 | S. cerevisiae deletion strains, locus YOR231W, strain MKK1, stronger effect = lower value 1.01 | S. cerevisiae deletion strains, locus YOR265W, strain rbl2, stronger effect = lower value 0.987 | S. cerevisiae deletion strains, locus YOR270C, strain vph1, stronger effect = lower value 0.972 | S. cerevisiae deletion strains, locus YOR290C, strain snf2, stronger effect = lower value 0.971 | S. cerevisiae deletion strains, locus YOR316C, strain cot1, stronger effect = lower value 0.995 | S. cerevisiae deletion strains, locus YPL051W, strain arl3, stronger effect = lower value 0.99 | S. cerevisiae deletion strains, locus YPL055C, strain LGE1, stronger effect = lower value 0.796 | S. cerevisiae deletion strains, locus YPL078C, strain atp4, stronger effect = lower value 0.983 | S. cerevisiae deletion strains, locus YPL106C, strain sse1, stronger effect = lower value 0.973 | S. cerevisiae deletion strains, locus YPL240C, strain hsp82, stronger effect = lower value 0.993 | S. cerevisiae deletion strains, locus YPL241C, strain CIN2, stronger effect = lower value 1.01 | S. cerevisiae deletion strains, locus YPL256C, strain CLN2, stronger effect = lower value 1.06 | S. cerevisiae deletion strains, locus YPR119W, strain clb2, stronger effect = lower value 0.987 | S. cerevisiae deletion strains, locus YPR141C, strain kar3, stronger effect = lower value 1.02 | S. cerevisiae deletion strains, locus YPR167C, strain met16, stronger effect = lower value 0.976
active: S. cerevisiae deletion strains, locus YKR001C, strain vps1, stronger effect = lower value 0.319 | S. cerevisiae deletion strains, locus YLR039C, strain RIC1, stronger effect = lower value 0.443 | S. cerevisiae deletion strains, locus YLR262C, strain YPT6, stronger effect = lower value 0.514 | S. cerevisiae deletion strains, locus YLR268W, strain sec22, stronger effect = lower value 0.795 | S. cerevisiae deletion strains, locus YLR330W, strain CHS5, stronger effect = lower value 0.842 | S. cerevisiae deletion strains, locus YLR418C, strain cdc73, stronger effect = lower value 0.612 | S. cerevisiae deletion strains, locus YMR223W, strain ubp8, stronger effect = lower value 0.846 | S. cerevisiae deletion strains, locus YNL233W, strain BNI4, stronger effect = lower value 0.695 | S. cerevisiae deletion strains, locus YNL307C, strain MCK1, stronger effect = lower value 0.591 | S. cerevisiae deletion strains, locus YOL147C, strain pex11, stronger effect = lower value 0.834 | S. cerevisiae deletion strains, locus YOR144C, strain elg1, stronger effect = lower value 0.885 | S. cerevisiae deletion strains, locus YOR184W, strain ser1, stronger effect = lower value 0.708 | S. cerevisiae deletion strains, locus YPR163C, strain tif3, stronger effect = lower value 0.889 | S. cerevisiae deletion strains, strain wtn01, stronger effect = lower value 0.841 | S. cerevisiae strains, strain wild type, stronger effect = lower value 0.879

— PubChem BioAssay AID1159580 (chemical genetic matrix, 2015)
